Test results from PubChem BioAssay (Tox21).
Several values for one entry are separate records, joined by “and”; a condition that tells them apart may be missing. Identical values can stand only once. Inconclusive results are not listed. Entries that show only a call come without a potency. A number with no mark means an inactive call. Activity calls are given as the source filed them. Calls come from the whole dose curve; as a rule, active = well fitted cell-killing curve with a large enough effect in the repeat runs; inconclusive = weak or mixed curves, or effect the other way; inactive = flat fitted curve, though single readings scatter.

Experiments:
[1] = cAMP Responsive Elements (CRE) small molecule antagonists, cell-based qHTS assay: qHTS cell viability counter screen (AID 2060913); conditions: CRE-bla HEK293T viability, CellTiter-Glo luminescence, 5 h; series mostly up to 92.4 µM; note: nearly all actives have a fitted effect of over 40% in size
Method in brief: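 Steps: cells plated and held 18 hrs at 37 C/5% CO2; compounds and NKH477 (0.25 uM final) added; 3 hrs incubation; reporter substrate read; CellTiter-Glo added to measure cytotoxicity by luminescence.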

[2] = cAMP Responsive Elements (CRE) small molecule agonists, cell-based qHTS assay: qHTS cell viability counter screen (AID 2060914); conditions: CRE-bla HEK293T viability, CellTiter-Glo luminescence, 5 h; series mostly up to 92.4 µM; note: nearly all actives have a fitted effect of over 50% in size
Method in brief: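 Luminescence read-out (CellTiter-Glo, 30 min RT) of ATP-based viability in CRE-bla HEK 293T cells, run in the same wells as the β-lactamase reporter assay after 3 h compound treatment at 37 °C.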
Potency is the fitted concentration of half-maximal effect.

SMILES | Potency [1] | Potency [2] | viability change, negative = cytotoxic [1] | activity change, negative = cytotoxicity [2]
CC(O)COCC(C)O (stereo not given) | inactive | inactive |  | 
CCN(CC)CCNC(=O)c1ccc(NC(C)=O)cc1 | inactive | inactive |  | 
CN(C)c1cccc(O)c1 | inactive | inactive |  | 
Cc1cccc(C)c1NC(=O)c1cc(S(N)(=O)=O)c(Cl)cc1O | inactive | inactive |  | 
CN(C)CCc1c[nH]c2ccc(C[C@H]3COC(=O)N3)cc12 | inactive | inactive |  | 
O=Nc1ccc(O)cc1 | inactive | inactive |  | 
CC(O)c1ccccc1 (stereo not given) | inactive | inactive |  | 
c1ccc(-c2nn[nH]n2)cc1 | inactive | inactive |  | 
CC(C)=CCC1C(=O)N(c2ccccc2)N(c2ccccc2)C1=O | inactive | inactive |  | 
CCCCC(CC)CCC(CC(C)C)OS(=O)(=O)O (stereo not given) | inactive | inactive |  | 
O=c1c2ccccc2oc2ccccc12 | inactive | inactive |  | 
Nc1ccn(C2CO[C@H](CO)O2)c(=O)n1 (stereo not given in full) | inactive | inactive |  | 
Cn1ccnc1 | inactive | inactive |  | 
COc1ccccc1O | inactive | inactive |  | 
C[C@]12CC[C@@H]3c4ccc(O)cc4CC[C@H]3[C@@H]1C[C@@H](O)[C@@H]2O | inactive | inactive |  | 
Nc1cc(C(=O)O)ccc1Cl | inactive | inactive |  | 
COC(=O)c1c(C)cc(O)c(C)c1O | inactive | inactive |  | 
NC(=O)c1ccncc1 | inactive | inactive |  | 
C#CC(O)CCCCC (stereo not given) | inactive | inactive |  | 
O=C1OCCN1/N=C/c1ccc([N+](=O)[O-])o1 | inactive | inactive |  | 
COC(=O)[C@H]1[C@H]2C[C@@H]3c4[nH]c5cc(OC)ccc5c4CCN3C[C@H]2C[C@@H](OC(=O)c2cc(OC)c(OC)c(OC)c2)[C@@H]1OC | inactive | inactive |  | 
CN(C)c1ccc(N=Nc2ccccc2C(=O)O)cc1 | inactive | inactive |  | 
NCCOCCO | inactive | inactive |  | 
CCCCCCCCCCCCCC[N+](C)(C)Cc1ccccc1 | 55.3 µM (active) and 26.6 µM (active) and 15.8 mM (active) | 22 µM (active) and 11.9 µM (active) |  | 
CCCCCCCCCCCCCCCC(=O)OC[C@H](O)[C@H]1OC(=O)C(O)=C1O | inactive | inactive |  | 

SMILES | Potency [1] | Potency [2] | viability change, negative = cytotoxic [1] | activity change, negative = cytotoxicity [2]
Cc1cn[nH]c1 | inactive | inactive |  | 
CCC(C)OC(C)CC (stereo not given) | inactive | inactive |  | 
CC(=O)C1CCCCC1=O (stereo not given) | inactive | inactive |  | 
O=C(Nc1cccc(C2=NCCN2)c1)Nc1cccc(C2=NCCN2)c1 |  |  | 0.0426% [at 18.9 µM] | 10.9% [at 18.9 µM]
CN(C)C(=O)Nc1ccc(Cl)c(Cl)c1 | inactive | inactive |  | 
N#CCc1cccc(C(F)(F)F)c1 | inactive | inactive |  | 
CCOC(=O)CC(C)O (stereo not given) | inactive | inactive |  | 
CSc1c(Cl)c(Cl)c(Cl)c(Cl)c1Cl | inactive | inactive |  | 
CCCCC(CC)COCC1CO1 (stereo not given) | inactive | inactive |  | 
CCN1CCC[C@H]1CNC(=O)c1c(OC)ccc(Br)c1OC | inactive | inactive |  | 
O=c1[nH][nH]c2ccccc12 | inactive | inactive |  | 
CCCCCCCCCCCCCCC(=O)O | inactive | inactive |  | 
COc1ccc(N)c(C)c1 | inactive | inactive |  | 
CC(C)COC(=O)C(C)C | inactive | inactive |  | 
FC(F)OC(Cl)C(F)(F)F (stereo not given) | inactive | inactive |  | 
NC(CSCC(=O)O)C(=O)O (stereo not given) | inactive | inactive |  | 
Clc1ccccc1C(c1ccccc1)(c1ccccc1)n1ccnc1 | inactive | inactive |  | 
CN1CCN(C2=Nc3cc(Cl)ccc3Nc3ccccc32)CC1 | inactive | inactive |  | 
CCC(=O)Oc1ccc(/C(CC)=C(\CC)c2ccc(OC(=O)CC)cc2)cc1 | inactive | inactive |  | 
CN1CCN2c3ccccc3Cc3ccccc3C2C1 (stereo not given) | inactive | inactive |  | 
CCCCCCC(CCCCCCCCCCC(=O)OCC(COC(C)=O)OC(C)=O)OC(C)=O (stereo not given) | inactive | inactive |  | 
O=Cc1ccc(C(=O)O)cc1 | inactive | inactive |  | 
CCCNC(C)C(=O)Nc1ccccc1C (stereo not given) | inactive | inactive |  | 
CCCC(C)c1ccccc1O (stereo not given) | inactive | inactive |  | 
[O]=[Bi] |  |  | -2.63% [at 8.39 µM] | -8.94% [at 8.39 µM]

SMILES | Potency [1] | Potency [2] | viability change, negative = cytotoxic [1] | activity change, negative = cytotoxicity [2]
CCC(C)(O)CCC=C(C)C (stereo not given) | inactive | inactive |  | 
COc1c(Br)cc(Br)c(C)c1Br | inactive | inactive |  | 
O[C@@H]1CO[C@H]2[C@@H]1OC[C@@H]2O | inactive | inactive |  | 
O=C(O)CNC(=O)c1ccccc1I | inactive | inactive |  | 
O=C1c2ccccc2C(=O)c2c(O)c(O)cc(O)c21 | inactive | inactive |  | 
O=S(O)CO | inactive | inactive |  | 
C=COCC1CCC(COC=C)CC1 (stereo not given) | inactive | inactive |  | 
O=C(CN1CCNCC1)NC1CCCCC1 | inactive | inactive |  | 
Cc1cc(C(C)(C)C)c(O)c(C)c1Cn1c(=O)n(Cc2c(C)cc(C(C)(C)C)c(O)c2C)c(=O)n(Cc2c(C)cc(C(C)(C)C)c(O)c2C)c1=O | inactive | inactive |  | 
Nc1cccc2c1CN(C1CCC(=O)NC1=O)C2=O (stereo not given) | inactive | inactive |  | 
CNC1CCCN(c2c(F)cc3c(=O)c(C(=O)O)cn(C4CC4)c3c2OC)C1 (stereo not given) | inactive | inactive |  | 
CCn1cc(C(=O)O)c(=O)c2cnc(N3CCCC3)nc21 |  |  | 3.75% [at 8.39 µM] | -22.5% [at 8.39 µM]
C[N+]1(C)CCC(OC(=O)C(O)(c2ccccc2)C2CCCC2)C1 (stereo not given) | inactive | inactive |  | 
O=S(=O)(O)NC1CCCCC1 | inactive | inactive |  | 
Cc1oc(C)c(C(=O)Nc2ccccc2)c1C | inactive | inactive |  | 
Nc1nc(Cl)nc2c1ncn2[C@H]1C[C@H](O)[C@@H](CO)O1 | inactive | inactive |  | 
O=c1oc(=O)c2cc3c(=O)oc(=O)c3cc12 | inactive | inactive |  | 
Cc1c(-c2ccccc2)oc2c(C(=O)OCCN3CCCCC3)cccc2c1=O | inactive | inactive |  | 
Cc1cc(CCC(=O)OCCOCCOCCOC(=O)CCc2cc(C)c(O)c(C(C)(C)C)c2)cc(C(C)(C)C)c1O | inactive | inactive |  | 
C#CC(C)N(C)C(=O)Nc1ccc(Cl)cc1 (stereo not given) | inactive | inactive |  | 
Cc1ccccc1N=C(N)Nc1ccccc1C | inactive | inactive |  | 
CCCCCCCCCCCCCCCCO | inactive | inactive |  | 
CN1C(=O)N(C)C(O)C1O (stereo not given) | inactive | inactive |  | 
COc1ccc(C(Cl)=C(c2ccc(OC)cc2)c2ccc(OC)cc2)cc1 | inactive | inactive |  | 
Nc1cc(S(=O)(=O)O)ccc1S(=O)(=O)O | inactive | inactive |  | 

SMILES | Potency [1] | Potency [2] | viability change, negative = cytotoxic [1] | activity change, negative = cytotoxicity [2]
CCCN(CCC)c1c([N+](=O)[O-])cc(C(F)(F)F)c(N)c1[N+](=O)[O-] | inactive | 60.9 µM (active) |  | 
CNC(=O)c1cc(Oc2ccc(NC(=O)Nc3ccc(Cl)c(C(F)(F)F)c3)cc2)ccn1 | inactive | inactive |  | 
Cc1cccc(C)c1NC(=O)CN1CCN(CCCC(c2ccc(F)cc2)c2ccc(F)cc2)CC1 | inactive | inactive |  | 
CC(=O)N(c1onc(C)c1C)S(=O)(=O)c1ccc(N)cc1 | inactive | inactive |  | 
NS(=O)(=O)c1cc2c(cc1Cl)NC=NS2(=O)=O | inactive | inactive |  | 
OC[C@@H](O)[C@@H](O)[C@H](O)[C@@H](O)CO | inactive | inactive |  | 
CCCC(CCC)C(=O)O | inactive | inactive |  | 
Cc1ccc(C(=O)O)o1 | inactive | inactive |  | 
O=c1n(CC2CO2)c(=O)n(CC2CO2)c(=O)n1CC1CO1 (stereo not given) | inactive | inactive |  | 
O=C(O)c1cn(C2CC2)c2cc(Cl)c(F)cc2c1=O | inactive | inactive |  | 
CO[Si](CCCNCCN)(OC)OC | inactive | inactive |  | 
C=C[C@H]1CN2CC[C@H]1C[C@@H]2[C@@H](O)c1ccnc2ccc(OC)cc12 | inactive | inactive |  | 
CCn1c2ccccc2c2ccccc21 | inactive | inactive |  | 
Cc1nnc(SCC2=C(C(=O)O)N3C(=O)[C@@H](NC(=O)Cn4cnnn4)[C@H]3SC2)s1 | inactive | inactive |  | 
CC(=O)N[C@H]1[C@H]([C@H](O)[C@H](O)CO)OC(C(=O)O)=C[C@@H]1N=C(N)N | inactive | inactive |  | 
Nc1nc2ccccc2n1Cc1ccc(F)cc1 | inactive | inactive |  | 
Cc1cc(CCN2CCN(c3nsc4ccccc34)CC2)cc2c1NC(=O)CC2(C)C | 68.6 µM (active) | 68.6 µM (active) |  | 
N#Cc1ccc(C2CCCc3cncn32)cc1 (stereo not given) | inactive | inactive |  | 
Cc1cccc(C)c1C | inactive | inactive |  | 
Cc1ccc(S(=O)(=O)N=C=O)cc1 | inactive | inactive |  | 
COc1nccnc1NS(=O)(=O)c1ccc(N)cc1 | inactive | inactive |  | 
CC(C)CC(=O)C1C(=O)c2ccccc2C1=O | inactive | inactive |  | 
Oc1ccccc1-c1nnco1 | inactive | inactive |  | 
c1ccc2c(c1)ccc1cc3c(ccc4ccccc43)cc12 | inactive | inactive |  | 
Cc1cc(Br)ccc1NC(=O)CCl | inactive | inactive |  | 
